Screening data: PubChem BioAssay, National Center for Advancing Translational Sciences (NCATS)
Most compounds without a hit are left out; they make up all but 12% or so of the library.
BAZ2B block: qHTS Assay for Inhibitors of BAZ2B; Bromodomain adjacent to zinc finger domain protein 2B (Homo sapiens), Q9UIF8; AlphaScreen BAZ2B-H3K14Ac peptide displacement; Potency, µM (series often up to 114 µM), for inactives: at the top dose activity change, negative = inhibition, actives largely listed as inhibitors; 360,000 compounds, 4.4% hits; further: on the % scale 0 is the no-effect control and ±100 the full control effect; nearly all actives have a fitted effect of over 60% in size
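AlphaScreen displacement of biotin-H3(5-23)K14Ac peptide (50 nM final) from BAZ2B (50 nM final) in PBS pH 7.4, 0.01% Tween-20; complex preformed 30 min RT, then compounds (top 110 uM) 30 min RT, beads 20 min dark.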
G9a block: qHTS Assay for Inhibitors of Histone Lysine Methyltransferase G9a; Histone-lysine N-methyltransferase EHMT2 (Homo sapiens), Q96KQ7; G9a H3K9 monomethylation, AlphaScreen, 2 h; Potency, µM (top dose mostly 102 µM), without a hit: at the highest dose activity, negative = inhibition, actives largely listed as inhibitors; 350,000 compounds, 8.8% hits; AID 504332, 2011; further: on the % scale 0 is the no-effect control and ±100 the full control effect; nearly all actives have a fitted effect of over 75% in size
Target sequence (Q96KQ7 913-1193 limits assumed): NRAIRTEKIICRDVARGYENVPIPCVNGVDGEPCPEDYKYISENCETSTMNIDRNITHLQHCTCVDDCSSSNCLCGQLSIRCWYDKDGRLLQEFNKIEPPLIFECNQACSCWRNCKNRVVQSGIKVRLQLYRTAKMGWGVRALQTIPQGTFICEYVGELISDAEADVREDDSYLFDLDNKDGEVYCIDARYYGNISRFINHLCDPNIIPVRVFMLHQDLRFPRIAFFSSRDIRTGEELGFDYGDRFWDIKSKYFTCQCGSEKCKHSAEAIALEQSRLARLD
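Compounds were preincubated with 20 nM G9a for 15 min, after which biotinylated H3K9 peptide (500 nM) and SAM (20 uM) started a 2 h room-temperature reaction. Monomethylated product was quantified by antibody-based AlphaScreen chemiluminescence.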
JMJD2A Tudor inh: qHTS Assay for Inhibitors of JMJD2A-Tudor Domain | Lysine-specific demethylase 4A (Homo sapiens), O75164 | AID 504339, 2011 | AlphaScreen JMJD2A-Tudor / H3K4me3 peptide binding | 390,000 compounds, 4.4% hits | Potency, µM (top dose mostly 114 µM), inactives show top-dose activity change, negative = inhibition, usual class: inhibitors; further: on the % scale 0 is the no-effect control and ±100 the full control effect; nearly all actives have a fitted effect of over 50% in size
Sfp inh: qHTS Assay for Inhibitors of Bacillus subtilis Sfp phosphopantetheinyl transferase (PPTase); 4'-phosphopantetheinyl transferase ffp (Bacillus subtilis), Q9F4F7; Biochemical Sfp PPTase activity, qHTS; Potency, µM, inactives show largest response in the series, negative = inhibition, most hits filed as inhibitors; 310,000 compounds, 3.5% hits;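 further: the enzyme is Sfp with the accession as filed and its product quenches rhodamine fluorescence; 0% = enzyme reaction without inhibitor and -100% = no enzyme wells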
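With Hepes-Na pH 7.6 buffer containing 10 mM MgCl2, Sfp (15 nM) modified BHQ-2-YbbR (12.5 uM) using rhodamine-CoA (5 uM). Two reads 30 minutes apart at 525/598 nm yielded each well's rate.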
HP1b binding inh: HTS for Inhibitors of HP1-beta Chromodomain Interactions with Methylated Histone Tails; Chromobox protein homolog 1 (Homo sapiens), P83916; AlphaScreen HP1-beta / biotin-H3K9me3 peptide binding; Potency, µM (doses to about 114 µM), without a hit: top-dose activity change, negative = inhibition, most hits filed as inhibitors; 390,000 compounds, 0.56% hits; AID 540317, 2011; further: nearly all actives have a fitted effect of over 70% in size
Target sequence (P83916 whole entry, looked up): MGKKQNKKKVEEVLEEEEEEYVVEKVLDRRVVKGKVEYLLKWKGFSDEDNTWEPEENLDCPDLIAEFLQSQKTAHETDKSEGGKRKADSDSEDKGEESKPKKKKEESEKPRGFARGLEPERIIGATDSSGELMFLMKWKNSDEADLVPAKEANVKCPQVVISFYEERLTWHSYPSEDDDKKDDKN
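HP1-beta protein (50 nM final) preincubated 30 min at room temperature with biotinylated H3(1-18)K9me3 peptide (50 nM) in PBS pH 7.4, 0.01% Tween-20, then compound added for 30 min. AlphaScreen streptavidin donor/nickel chelate acceptor beads (10 ug/mL final), 30 min dark, luminescence read.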
Active calls of the source: *; ? = inconclusive; / = no result shown; ! = not confirmed by another sample; [ ] = dose if it differs, or a comment. The call rests on the fitted dose curve; in most records, active means well fitted curve in the direction sought with a large enough effect; inconclusive means small, poorly fitted or top-dose-only effect, or another doubt; inactive means no such curve, though single readings can be large; an effect the other way counts as inactive or inconclusive. Potency means the concentration at half of the fitted maximal effect.

SMILES	BAZ2B block	G9a block	JMJD2A Tudor inh	Sfp inh	HP1b binding inh
O=C(Nc1ccc(-c2nc3ncccc3o2)cc1)c1ccco1	-3.8%	-35.5%[12.7 µM]	35.5µM*	19.1%	-13.0%
Cc1nc(-c2ccccc2)sc1-c1n[nH]c(=S)n1C	79.4µM*	3.55µM*	10µM*	1.5%	12.0%
O=C(C1=C[C@@H](C2CCCCC2)C[C@@H](OCc2ccc(CO)cc2)O1)N1CCOCC1	-16.4%	4.9%[12.7 µM]	-5.6%	15.2%	90.8%
COc1ccc(-c2n[nH]c(=S)n2-c2ccccc2C)cc1	3.1%	4.47µM*	?	?	-18.4%
CN=c1scc(-c2ccccc2F)n1/N=C/c1ccc[nH]1	31.6µM*	17.8µM*	50.1µM*	-7.4%	39.8µM*
Cc1cc(C)nc(N/N=C/c2ccccc2OCc2ccccc2)n1	-10.7%	-2.4%[59 µM]	?	-7.8%	-6.8%
O=C(O)CSc1ncnc2sc3c(c12)CCC3	50.1µM*	-17.1%	-23.6%	14.3%	36.2%
O=C(N/N=C/c1ccc(O)cc1O)/C(=C/c1ccccc1)CCO	-38.7%	45.8%[59 µM]	79.4µM*	25.8%	11.9%
COc1cc(NC(=O)Nc2cccc(C(C)=O)c2)cc(OC)c1OC	-0.1%	?	-18.0%	-10.1%	34.1%
CCN1CCN(C(=S)c2ccc(Cl)c(Cl)c2)CC1	-33.5%	2.51µM*	-32.3%	15.8µM*	-29.9%
O=C(Nc1ccccc1F)C1CCCN(S(=O)(=O)c2cccc3cccnc23)C1 (stereo not given)	-2.8%	-0.3%	-31.7%	17.9%	46.7%
Cc1c(C(Nc2ccccn2)c2ccccc2)c(=O)n(-c2ccccc2)n1C (stereo not given)	8.0%	2.8%[59 µM]	-8.3%	2.3%	19.4%
CCc1ccc(CN2CCN(C(=O)c3ccco3)CC2)cc1	31.6µM*	11.2µM*	20µM*	?	?
O=C(NC(=S)N1CCOCC1)C12CC3CCC(CC(C3)C1)C2	0.3%	3.2%[59 µM]	-9.7%	27.0%	28.2%
Cc1nnc(SCC2=C(C(=O)O)N3C(=O)C(NC(=O)Cn4nc(C(F)F)cc4C)C3SC2)s1 (stereo not given)	50.1µM*	14.1µM*	25.1µM*	79.4µM*	10.2%
Cc1cc(C(=O)OCC(=O)Nc2ccc(F)c(F)c2F)c(C)o1	2.5%	16.7%	20µM*	23.9%	-11.3%
CCOC(=O)c1cc(C#N)c(=S)[nH]c1C	-25.5%	10µM*	39.8µM*	?	23.2%
CC[C@@]1(C(=O)OC)N[C@H](CN(C)C(=O)c2ccccc2)[C@@H]2C(=O)N(C)C(=O)[C@@H]21	/	/	-22.5%	/	21.2%
Cc1ccc(S(=O)(=O)NC(=O)Nc2ccccc2)cc1	7.9%	/	10.8%	-5.4%	34.7%
CCN(CC)S(=O)(=O)c1ccc(NC2c3ncccc3C(=O)N2Cc2ccccc2)cc1 (stereo not given)	?	/	28.2µM*	-25.3%	-5.4%
Cc1cc2ccccn2c1C(=O)Nc1ccccc1	-22.7%	-22.0%	-0.7%	19.0%	42.2%
O=C(CSc1ccc2nnc(-c3cccc(F)c3)n2n1)NCC1CCCO1 (stereo not given)	-4.0%	5.01µM*	31.6µM*	?	?
Cc1noc(C)c1C(=O)N1CCCC(Nc2ccc(C(C)C)cc2)C1 (stereo not given)	?	18.5%[59 µM]	-22.9%	0.7%	15.5%
O=C1Nc2ccccc2C1(O)C/C(=N/O)c1ccccc1 (stereo not given)	-10.9%	-5.4%	20µM*	13.2%	-16.0%
CC(C)(C)NC(=O)C(=O)NNC(=O)c1ccco1	56.2µM*	-31.2%	-17.7%	79.4µM*	51.2%
SMILES	BAZ2B block	G9a block	JMJD2A Tudor inh	Sfp inh	HP1b binding inh
O=c1c2c(-c3ccc([N+](=O)[O-])cc3)csc2nc2n1CCC2	-1.3%	7.94µM*	-30.4%	?	?
COc1cc(NC(=O)c2cc3cccc(OC)c3o2)cc(C(=O)Nc2cccc(C(F)(F)F)c2)c1	-11.3%	-33.7%[59 µM]	-30.3%	12.5%	15.0%
Cc1cccc(CCNC(=O)CC2C(=O)NCCN2Cc2ccccc2C)n1 (stereo not given)	8.3%	50.1µM*	-13.1%	1.5%	42.9%
COc1ccc(NC2CCCN(C(=O)c3cccc(N4CCNC4=O)c3)C2)cc1 (stereo not given)	-13.6%	39.8µM*	-15.3%	14.5%	11.0%
O=C(c1cccc(-n2cccc2)c1)N1CCN(S(=O)(=O)c2ccccc2Br)CC1	-33.2%	44.7µM*	-20.7%	/	-6.1%
COc1ccccc1NS(=O)(=O)c1cccc(C(=O)NCC(c2ccco2)N(C)C)c1 (stereo not given)	-33.5%	-6.0%	-30.3%	/	8.9%
CN(CC(=O)Nc1ccncc1)S(=O)(=O)c1ccccc1	3.2%	-8.8%[12.7 µM]	-3.3%	14.0%	25.4%
C#CCOCCOCCOCCNc1nc(N2CCOCC2)nc(N2CCN(C(=O)[C@H]([C@@H](C)CC)n3cc([C@@H](N)CC(C)C)nn3)CC2)n1	-9.0%	11.4%[12.7 µM]	-18.7%	12.0%	30.7%
COCCCNC(=O)C1CCN(c2nnc(-n3cccc3CNc3ccc(C)cc3)s2)CC1	?	-4.6%[59 µM]	-16.7%	/	12.8%
CCOC(=O)c1sc(N)c(C(=O)Nc2ccccc2OC)c1C	?	2.82µM*	56.2µM*	14.1µM*	5.62µM*
Cc1c(Cl)ccc2c(C(O)CBr)cc(-c3ccccc3)nc12 (stereo not given)	/	/	4.8%	/	29.5%[57 µM]
CCCCOC(=O)c1ccc(NC(=O)c2ccc3c(c2)CCN3S(C)(=O)=O)cc1	8.2%	-3.4%[59 µM]	-9.1%	/	44.4%
C=C(c1ccc(OC)cc1)c1ccc(OC)cc1	8.4%	?	-14.6%	-6.5%	35.7%
CCOC(=O)C(NCc1ccc(F)cc1)(NC(=O)c1ccccc1)C(F)(F)F (stereo not given)	74.6%	-3.0%[59 µM]	-3.5%	-12.5%	38.8%
Cc1cccc(/C=C/C(=O)c2ccc([N+](=O)[O-])o2)c1	?	-16.9%[2.33 µM]	-31.9%	/	17.2%
COc1cc(OC)c(NC(=S)Nc2cccc(C)c2)cc1Cl	-37.6%	12.4%[59 µM]	-9.7%	-17.1%	8.2%
CC(C)[C@H](NC(=O)C1CCN(S(=O)(=O)c2ccc(F)cc2)CC1)C(=O)NCc1ccco1	-3.8%	/	35.5µM*	5.0%	-6.2%
Cc1ccccc1-n1c(-c2ccc3ccccc3n2)n[nH]c1=S	-22.2%	14.1µM*	-13.5%	-9.2%	23.7%
CCC(C)c1ccc(S(=O)(=O)Nc2cccnc2)cc1 (stereo not given)	-31.2%	50.1µM*	-30.2%	3.8%	45.8%
Cc1ccsc1/C=N/N1CCN(C2c3ccccc3-c3ccccc32)CC1	?	32.6%[0.501 µM]	?	7.3%	-30.9%
COc1ccc(NC(=O)CSc2cn(CC(=O)N3CCOCC3)c3ccccc23)cc1OC	-1.4%	-23.3%[59 µM]	4.0%	/	55.2%
COc1ccc(CNC(=O)C(=O)Nc2ccc(OC)cc2OC)cc1	-2.5%	10.5%[59 µM]	-1.6%	/	27.6%
Cn1c2ccccc2c2cnn(CC(=O)N3CCN(c4cccc(C(F)(F)F)c4)CC3)c(=O)c21	-2.3%	28.1%[59 µM]	2.3%	/	39.6%
O=C(O)c1cccc(-n2sc3ccccc3c2=O)c1	8.91µM*	7.3%[0.501 µM]	2.82µM*	/	73.2%
